Test [1] has as its target Glycogen synthase kinase-3 beta (Homo sapiens) (UniProt P49841). Conditions: at 1 µM.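 Also: reported values are mean percent inhibition of GSK3B.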
The target of test [2] is Homeodomain-interacting protein kinase 1 (Homo sapiens) (UniProt Q86Z02). Conditions: at 0.1 µM.
Test [3] has the same target. Conditions: at 1 µM.
The target in test [4] is T1, Homeodomain-interacting protein kinase 4 (Homo sapiens) (UniProt Q8NE63).
T1 sequence (whole entry): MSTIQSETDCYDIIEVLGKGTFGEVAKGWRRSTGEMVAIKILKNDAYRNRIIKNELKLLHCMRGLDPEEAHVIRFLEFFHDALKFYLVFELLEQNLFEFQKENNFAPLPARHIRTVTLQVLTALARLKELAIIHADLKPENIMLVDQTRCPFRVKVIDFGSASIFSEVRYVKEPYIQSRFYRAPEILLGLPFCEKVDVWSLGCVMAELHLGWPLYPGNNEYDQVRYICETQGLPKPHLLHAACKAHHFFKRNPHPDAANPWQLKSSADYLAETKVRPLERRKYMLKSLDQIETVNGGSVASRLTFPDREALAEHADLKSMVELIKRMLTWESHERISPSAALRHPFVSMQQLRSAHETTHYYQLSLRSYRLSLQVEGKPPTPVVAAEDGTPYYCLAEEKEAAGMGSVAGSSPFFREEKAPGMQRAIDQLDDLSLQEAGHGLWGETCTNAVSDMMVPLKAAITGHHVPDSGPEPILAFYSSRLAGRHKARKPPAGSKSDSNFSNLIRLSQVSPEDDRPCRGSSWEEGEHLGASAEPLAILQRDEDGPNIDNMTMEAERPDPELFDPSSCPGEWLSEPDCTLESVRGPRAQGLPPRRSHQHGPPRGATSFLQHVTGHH
The settings on record: at 0.1 µM.

In test [5] the target is T1, Homeodomain-interacting protein kinase 4 (Homo sapiens). Conditions: at 1 µM.
Test [6] has as its target Mitogen-activated protein kinase 9 (Homo sapiens) (UniProt P45984). Conditions: at 0.1 µM.
The target is the same in test [7]. The settings on record: at 1 µM.
In test [8] the target is Mitogen-activated protein kinase 1 (Homo sapiens) (UniProt P28482). Conditions: at 0.1 µM.
Mitogen-activated protein kinase 1 (Homo sapiens), sequence (P28482 whole entry): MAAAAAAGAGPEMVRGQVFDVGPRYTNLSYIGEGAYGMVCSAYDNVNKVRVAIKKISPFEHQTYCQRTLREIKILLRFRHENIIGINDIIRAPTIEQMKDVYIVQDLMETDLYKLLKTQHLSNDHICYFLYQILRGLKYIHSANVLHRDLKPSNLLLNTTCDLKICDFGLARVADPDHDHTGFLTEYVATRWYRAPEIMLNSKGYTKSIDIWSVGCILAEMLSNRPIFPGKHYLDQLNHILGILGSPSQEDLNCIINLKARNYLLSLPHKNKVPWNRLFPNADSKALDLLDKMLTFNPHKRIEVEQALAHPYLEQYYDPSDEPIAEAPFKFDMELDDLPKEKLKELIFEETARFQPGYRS
The target is the same in test [9]. The settings on record: at 1 µM.
In test [10] the target is Mitogen-activated protein kinase 3 (Homo sapiens) (UniProt P27361). Conditions: at 0.1 µM.
Mitogen-activated protein kinase 3 (Homo sapiens), sequence (P27361 whole entry): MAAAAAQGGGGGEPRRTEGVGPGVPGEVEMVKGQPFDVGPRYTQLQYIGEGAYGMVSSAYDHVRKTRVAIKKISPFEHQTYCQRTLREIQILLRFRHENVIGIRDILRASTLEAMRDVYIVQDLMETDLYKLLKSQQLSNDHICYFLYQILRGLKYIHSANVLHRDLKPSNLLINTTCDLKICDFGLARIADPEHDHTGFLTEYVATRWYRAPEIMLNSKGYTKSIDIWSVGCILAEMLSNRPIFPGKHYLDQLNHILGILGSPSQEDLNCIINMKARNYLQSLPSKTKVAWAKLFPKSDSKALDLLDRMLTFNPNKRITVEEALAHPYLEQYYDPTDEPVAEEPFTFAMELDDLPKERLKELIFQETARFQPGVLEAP
The target is the same in test [11]. Conditions: at 1 µM.
The target in test [12] is SRSF protein kinase 3 (Homo sapiens) (UniProt Q9UPE1). Conditions: at 0.1 µM.
SRSF protein kinase 3 (Homo sapiens), sequence (Q9UPE1 whole entry): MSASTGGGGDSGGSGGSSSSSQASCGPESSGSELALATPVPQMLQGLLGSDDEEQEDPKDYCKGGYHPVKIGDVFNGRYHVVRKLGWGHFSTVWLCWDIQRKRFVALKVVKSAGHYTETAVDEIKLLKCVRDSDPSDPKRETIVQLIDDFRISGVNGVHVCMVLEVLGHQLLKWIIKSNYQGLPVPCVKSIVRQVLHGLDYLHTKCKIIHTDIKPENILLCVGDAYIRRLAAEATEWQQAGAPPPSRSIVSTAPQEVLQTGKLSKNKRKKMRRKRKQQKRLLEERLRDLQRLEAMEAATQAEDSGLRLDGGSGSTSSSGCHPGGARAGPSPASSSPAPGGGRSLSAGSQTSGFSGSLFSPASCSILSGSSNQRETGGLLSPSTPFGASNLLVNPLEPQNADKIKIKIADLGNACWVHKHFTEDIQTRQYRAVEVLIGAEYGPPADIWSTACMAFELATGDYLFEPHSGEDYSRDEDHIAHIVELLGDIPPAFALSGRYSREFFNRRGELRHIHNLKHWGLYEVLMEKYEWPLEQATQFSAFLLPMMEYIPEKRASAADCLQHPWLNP
Test [13] shares this target. The settings on record: at 1 µM.
Test [14] deals with Mitogen-activated protein kinase 14 (Homo sapiens) (UniProt Q16539). The settings on record: at 0.1 µM.
Mitogen-activated protein kinase 14 (Homo sapiens), sequence (Q16539 whole entry): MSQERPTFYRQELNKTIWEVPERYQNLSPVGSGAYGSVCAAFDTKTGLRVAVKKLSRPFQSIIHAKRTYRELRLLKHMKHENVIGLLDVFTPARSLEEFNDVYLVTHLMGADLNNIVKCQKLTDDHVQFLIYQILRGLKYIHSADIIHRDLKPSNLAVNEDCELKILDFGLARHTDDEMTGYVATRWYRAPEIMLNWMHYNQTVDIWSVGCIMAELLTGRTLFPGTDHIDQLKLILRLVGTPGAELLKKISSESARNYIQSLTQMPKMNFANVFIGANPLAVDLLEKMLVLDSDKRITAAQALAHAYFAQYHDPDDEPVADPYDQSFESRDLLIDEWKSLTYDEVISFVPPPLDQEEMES
For test [15] the target is unchanged. Conditions: at 1 µM.
Test [16] concerns the target Mitogen-activated protein kinase 11 (Homo sapiens) (UniProt Q15759). Conditions: at 0.1 µM.
Test [17] shares this target. Conditions: at 1 µM.
Test [18] concerns the target T2, Mitogen-activated protein kinase 13 (Homo sapiens) (UniProt O15264).
T2 sequence (whole entry): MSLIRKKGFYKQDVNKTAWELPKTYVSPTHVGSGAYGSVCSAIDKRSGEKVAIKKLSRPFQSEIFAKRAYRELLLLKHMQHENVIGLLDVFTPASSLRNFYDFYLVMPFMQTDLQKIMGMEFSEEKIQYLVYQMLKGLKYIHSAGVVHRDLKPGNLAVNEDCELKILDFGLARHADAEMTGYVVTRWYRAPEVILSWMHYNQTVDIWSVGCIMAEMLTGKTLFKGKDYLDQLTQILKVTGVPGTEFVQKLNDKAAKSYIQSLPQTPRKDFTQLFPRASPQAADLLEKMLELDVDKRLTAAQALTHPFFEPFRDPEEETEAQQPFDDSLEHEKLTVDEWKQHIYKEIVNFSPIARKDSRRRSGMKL
The settings on record: at 0.1 µM.

Test [19] concerns the target T2, Mitogen-activated protein kinase 13 (Homo sapiens). Conditions: at 1 µM.
In test [20] the target is T3, Mitogen-activated protein kinase 12 (Homo sapiens) (UniProt P53778).
T3 sequence (whole entry): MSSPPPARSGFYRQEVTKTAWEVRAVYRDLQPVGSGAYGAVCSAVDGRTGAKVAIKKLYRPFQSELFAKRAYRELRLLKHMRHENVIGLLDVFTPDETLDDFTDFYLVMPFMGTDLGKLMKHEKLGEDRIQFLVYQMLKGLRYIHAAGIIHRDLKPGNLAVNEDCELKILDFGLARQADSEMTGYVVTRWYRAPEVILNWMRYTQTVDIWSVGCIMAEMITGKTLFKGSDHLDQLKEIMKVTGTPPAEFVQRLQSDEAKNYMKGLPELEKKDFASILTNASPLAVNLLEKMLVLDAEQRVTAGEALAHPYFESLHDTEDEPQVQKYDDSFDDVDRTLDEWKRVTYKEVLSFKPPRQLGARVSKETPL
The settings on record: at 0.1 µM.

The structures appear in SMILES notation.

Homeodomain-interacting protein kinase 1 (Homo sapiens), sequence (Q86Z02 whole entry, looked up): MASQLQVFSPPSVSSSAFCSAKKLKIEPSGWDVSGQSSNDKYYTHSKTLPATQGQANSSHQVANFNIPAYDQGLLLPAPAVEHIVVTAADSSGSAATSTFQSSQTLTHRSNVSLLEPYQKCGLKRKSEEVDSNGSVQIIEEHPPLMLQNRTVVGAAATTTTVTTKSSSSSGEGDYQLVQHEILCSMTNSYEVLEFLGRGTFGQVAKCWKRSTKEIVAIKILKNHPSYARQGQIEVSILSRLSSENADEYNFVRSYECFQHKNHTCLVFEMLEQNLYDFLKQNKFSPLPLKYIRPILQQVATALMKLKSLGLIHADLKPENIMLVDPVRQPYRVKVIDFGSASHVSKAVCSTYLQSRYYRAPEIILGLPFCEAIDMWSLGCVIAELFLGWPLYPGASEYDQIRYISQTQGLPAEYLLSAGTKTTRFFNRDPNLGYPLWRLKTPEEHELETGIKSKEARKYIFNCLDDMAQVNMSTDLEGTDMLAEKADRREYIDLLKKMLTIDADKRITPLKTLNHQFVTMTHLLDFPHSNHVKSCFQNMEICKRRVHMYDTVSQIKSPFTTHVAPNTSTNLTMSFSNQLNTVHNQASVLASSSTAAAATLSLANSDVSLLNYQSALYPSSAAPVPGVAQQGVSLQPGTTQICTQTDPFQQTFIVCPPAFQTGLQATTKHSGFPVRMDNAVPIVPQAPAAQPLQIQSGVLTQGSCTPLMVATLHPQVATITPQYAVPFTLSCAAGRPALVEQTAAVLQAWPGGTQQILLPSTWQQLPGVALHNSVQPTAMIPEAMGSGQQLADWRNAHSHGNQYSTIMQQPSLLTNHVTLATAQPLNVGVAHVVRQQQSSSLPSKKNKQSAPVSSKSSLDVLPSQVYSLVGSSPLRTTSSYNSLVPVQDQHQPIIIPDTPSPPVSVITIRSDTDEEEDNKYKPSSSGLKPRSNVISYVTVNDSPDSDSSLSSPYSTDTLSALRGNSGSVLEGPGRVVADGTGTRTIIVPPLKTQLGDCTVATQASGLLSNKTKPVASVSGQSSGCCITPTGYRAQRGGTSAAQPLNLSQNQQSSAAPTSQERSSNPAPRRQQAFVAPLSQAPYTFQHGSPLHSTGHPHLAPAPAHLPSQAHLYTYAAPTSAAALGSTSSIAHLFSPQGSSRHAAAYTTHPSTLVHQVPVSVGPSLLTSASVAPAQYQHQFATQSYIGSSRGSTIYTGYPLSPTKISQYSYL
Mitogen-activated protein kinase 11 (Homo sapiens), sequence (Q15759 whole entry): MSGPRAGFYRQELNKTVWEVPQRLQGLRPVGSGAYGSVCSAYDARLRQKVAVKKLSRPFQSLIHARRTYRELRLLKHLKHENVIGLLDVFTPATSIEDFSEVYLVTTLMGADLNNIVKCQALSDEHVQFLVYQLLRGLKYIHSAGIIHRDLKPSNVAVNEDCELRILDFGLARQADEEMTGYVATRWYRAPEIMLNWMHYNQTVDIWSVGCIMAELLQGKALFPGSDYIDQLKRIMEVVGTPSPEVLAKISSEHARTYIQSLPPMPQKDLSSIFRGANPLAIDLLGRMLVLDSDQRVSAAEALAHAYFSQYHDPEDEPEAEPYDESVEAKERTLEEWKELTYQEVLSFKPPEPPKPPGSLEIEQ
Mitogen-activated protein kinase 9 (Homo sapiens), sequence (P45984 whole entry, looked up): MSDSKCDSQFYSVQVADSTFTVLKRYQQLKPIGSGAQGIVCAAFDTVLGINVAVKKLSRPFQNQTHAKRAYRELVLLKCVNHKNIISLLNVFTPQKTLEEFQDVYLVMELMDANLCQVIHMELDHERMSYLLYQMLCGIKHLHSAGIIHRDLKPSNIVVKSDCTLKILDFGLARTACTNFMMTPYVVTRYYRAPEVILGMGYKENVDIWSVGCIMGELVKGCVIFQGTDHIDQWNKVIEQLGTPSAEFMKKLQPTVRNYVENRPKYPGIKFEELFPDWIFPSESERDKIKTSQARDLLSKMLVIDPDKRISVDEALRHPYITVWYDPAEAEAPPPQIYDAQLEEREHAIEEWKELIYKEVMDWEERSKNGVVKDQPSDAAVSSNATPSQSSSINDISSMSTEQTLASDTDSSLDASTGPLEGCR
Glycogen synthase kinase-3 beta (Homo sapiens), sequence (P49841 whole entry, looked up): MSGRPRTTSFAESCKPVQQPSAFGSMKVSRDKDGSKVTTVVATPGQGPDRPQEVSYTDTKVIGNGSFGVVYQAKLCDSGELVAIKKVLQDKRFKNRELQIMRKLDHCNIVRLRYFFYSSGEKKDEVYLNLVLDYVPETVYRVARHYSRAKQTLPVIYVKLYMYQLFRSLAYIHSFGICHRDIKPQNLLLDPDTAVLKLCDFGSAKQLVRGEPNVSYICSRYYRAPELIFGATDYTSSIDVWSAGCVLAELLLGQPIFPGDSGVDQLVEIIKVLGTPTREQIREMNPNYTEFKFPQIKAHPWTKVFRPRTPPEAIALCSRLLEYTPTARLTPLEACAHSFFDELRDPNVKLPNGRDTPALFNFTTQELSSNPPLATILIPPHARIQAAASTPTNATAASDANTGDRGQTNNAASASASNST

`C[C@@H](Oc1cc(-n2cnc3ccc(OC4CCN(C)CC4)cc32)sc1C(N)=O)c1ccccc1Cl`: the inhibition in test [1] is -0.12%; in [2], -4.32%; in test [3], 2.08%; in test [4], 3.54%; in test [5] it was 28.7%; in [6], 1.24%. The inhibition in [7] is 5.06%; in test [8] it was 5.74%; in [9], 6.64%; in test [10] it was 3.11%; in test [11], 4.52%; in test [12] it was -2.03%. Besides, the inhibition in test [13] is -0.98%; in test [14], 9.29%; in test [15] it was 10.7%; in test [16] it was 2.89%; in test [17], 3.75%; in test [18] it was 4.78%. Also, the inhibition amounted to 6.01% in [19] and 4.13% in [20].

As to `CCc1cccc(CC)c1/C=C/c1cncc(C(=O)NC)c1`, the inhibition in [1] came to 7.96%; in test [2], 1.64%; in test [3], 7.03%; in [4], 1.04%; in test [5], 4.82%; in test [6] it was 4.45%. Moreover, the inhibition in [7] was found to be 7.37%; in [8], 1.29%; in test [9], 1%; in test [10], 2.05%; in test [11], 1.29%; in test [12], 1.81%. The inhibition in test [13] is 0.49%; in test [14], 3.92%; in test [15], 8.94%; in test [16], 4.41%; in test [17], 4.99%; in test [18], -0.46%. The inhibition in test [19] is 4.25%; in [20], -2.91%.

Turning to `Fc1ccc(-c2ncn(CCCN3CCOCC3)c2-c2ccncc2)cc1`, the inhibition is 1.01% in [1]; -3.44% in [2]; -1.47% in test [3]; -2.02% in [4]; -2.54% in [5]; 2.43% in [6]. Moreover, the inhibition was 6.68% in test [7]; 0.12% in [8]; 1.09% in test [9]; 4.06% in test [10]; 1.77% in test [11]; -0.25% in test [12]. Besides, the inhibition in test [13] is -0.76%; in test [14] it was 7.39%; in test [15], 48%; in test [16] it was 3.21%; in [17], 8.94%; in [18] it was 0.12%. Moreover, the inhibition was -0.39% in test [19] and 0.95% in test [20].

Turning to `NS(=O)(=O)c1ccc(N/N=C2\C(=O)Nc3ccc(-c4cnco4)cc32)cc1`, the inhibition in test [1] was 65.2%; in [2], -2.16%; in test [3], 25.2%; in test [4] it was 3.05%; in test [5], 15.6%; in [6] it was 0.65%. Further, the inhibition in [7] is 2.38%; in [8], 3.21%; in test [9], 7.04%; in [10], 2.36%; in test [11], 3.04%; in test [12], -2.14%. In addition, the inhibition in test [13] was -0.18%; in test [14] it was 2.88%; in test [15], 2.83%; in test [16], 0.43%; in test [17] it was 2.84%; in test [18] it was 2.15%. The inhibition was determined as 2.61% in [19] and 2.22% in [20].

`c1ccc(Oc2ccc(Nc3ncc(-c4ccccc4)o3)cc2)cc1`: the inhibition in test [1] was 7.42%; in test [2] it was 1.51%; in test [3] it was 3.29%; in test [4], -0.61%; in [5], 1.2%; in test [6], 0.54%. For the same compound, the inhibition in [7] was 2.94%; in test [8] it was -1.99%; in test [9], 6.11%; in [10], 1.01%; in test [11], 1.29%; in [12] it was 0.57%. For the same compound, the inhibition in test [13] is 0.33%; in test [14] it was 5.45%; in test [15], 8.09%; in [16], -0.05%; in test [17] it was 4.25%; in test [18], 1.2%. Also, the inhibition in [19] is 0.96%; in test [20], -0.32%.

For the compound `C[C@@H](Oc1cc(-n2cnc3ccc(OCC4CCN(C)CC4)cc32)sc1C(N)=O)c1ccccc1Cl`, the inhibition is 8.9% in [1]; -1.26% in test [2]; 8.77% in [3]; 3.09% in test [4]; 21.8% in test [5]; 7.22% in test [6]. The inhibition in test [7] worked out at 10.9%; in test [8], 7.6%; in test [9], 8.78%; in test [10], 4.68%; in test [11] it was 7.74%; in [12] it was 0.89%. Besides, the inhibition worked out at 0.11% in test [13]; 5.8% in [14]; 6.58% in test [15]; 3.71% in test [16]; 5.93% in [17]; 5.74% in test [18]. Besides, the inhibition in test [19] is 6.23%; in test [20], 3.48%.
